B2AR arrestin ag: qHTS assay of beta-arrestin-biased ligands of beta2-adrenergic receptor: NCGC Sytravon Library Screen; HTLA Tango cells, beta-arrestin recruitment, luciferase luminescence, 18 h; Potency, µM (highest dose often 46.1 µM), hits mostly activators; AID 1347077, 2019; 44,000 tested, under 10 active; Beta-2 adrenergic receptor (Homo sapiens), P07550
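Receptor–beta-arrestin recruitment read by tTA-responsive luciferase: compound titrations (up to 46 µM) incubated 18 h with Tango cells, then luminescent substrate 15 min at room temperature. Concentration-response fits classified by r2, efficacy and activity.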
GPR32 ag: qHTS for Agonists of Human Resolvin D1 Receptor DRV1; Probable G-protein coupled receptor 32 (Homo sapiens), O75388; CHO-K1 GPR32 beta-arrestin PathHunter luminescence, 90 min; zero percent set by DMSO-only wells; activation, % at 76.9 µM; 48,000 tested, 2.5% active; AID 1346428, 2018;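 active = activation of at least 60% and not above a set upper limit, about 1 call in 100 departs from these limits; inconclusive = activation of 40% to 60%, or above that upper limit; inactive = activation under 40%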
Target sequence (O75388 whole entry, looked up): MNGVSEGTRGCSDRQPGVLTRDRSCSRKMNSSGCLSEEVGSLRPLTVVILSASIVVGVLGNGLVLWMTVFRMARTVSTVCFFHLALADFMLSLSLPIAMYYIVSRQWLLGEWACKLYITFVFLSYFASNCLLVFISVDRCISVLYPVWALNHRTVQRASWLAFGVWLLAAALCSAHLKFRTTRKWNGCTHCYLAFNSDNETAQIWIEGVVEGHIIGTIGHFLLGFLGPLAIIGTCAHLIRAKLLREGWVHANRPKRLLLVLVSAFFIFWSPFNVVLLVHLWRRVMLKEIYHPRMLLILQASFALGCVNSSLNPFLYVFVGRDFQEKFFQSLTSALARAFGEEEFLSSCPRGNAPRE
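Agonism was scored as beta-arrestin recruitment to ProLink-fused GPR32 in stably transfected CHO-K1 cells, giving a chemiluminescent beta-Gal signal; compounds were incubated 90 min at 37 °C.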
FH mod: Identification of activators of human fumarate hydratase by quantitative high-throughput screening; Fumarate hydratase, mitochondrial (Homo sapiens), P07954; FH coupled MDH/diaphorase resazurin fluorescence, 15 min; Potency, µM (doses to about 79.9 µM), hits mostly inhibitors; 54,000 tested, 0.22% active; note: the screen sought activators but most active calls are inhibition curves; nearly all actives have a fitted effect of over 45% in size
GALK inh: qHTS Assay for Inhibitors of Human Galactokinase (GALK): NCGC Sytravon Library Screen | AID 1347072, 2019 | recombinant GALK, Kinase-Glo ATP luminescence, 1 h | 44,000 tested, under 10 active | P51570 | Potency, µM (top dose mostly 57.5 µM), hits mostly inhibitors
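5 nM GALK with 35 µM ATP and 100 µM galactose in HEPES pH 8.0, MgCl2, NaCl, DTT, BSA; 1 h RT reaction, remaining ATP detected by Kinase-Glo Plus luminescence after 10 min; qHTS concentration series.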
TSG101-PTAP inh: qHTS Validation Assay for Inhibitors of HIV-1 Budding by Blocking the Interaction of PTAP/TSG101: Sytravon Library Screen | AID 1347069, 2019 | Potency, µM (highest dose often 115 µM), most hits filed as inhibitors | Fluorescence polarization, FITC-PTAP peptide/Tsg101, 20 min | 44,000 tested, under 10 active
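Compounds pinned into 10 uM Tsg101 binding domain, then 50 nM FITC-PTAP peptide added in pH 7.5 HEPES buffer; FP read after 20 min, room temperature. Total S+P intensity flags fluorescent compounds; active cut-off <25 µM, efficacy <60%.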
NTMT1 inh: Primary qHTS for Inhibitors of N-terminal methyltransferase 1 (NTMT1): MTaseGlo Assay; Potency, µM (titrated, usually from 114 µM), usual class: inhibitors; NTMT1 MTase-Glo SAH luminescence, purified enzyme; 59,000 tested, 2.5% active; N-terminal Xaa-Pro-Lys N-methyltransferase 1 (Homo sapiens), Q9BV86; note: nearly all actives have a fitted effect of over 65% in size
NNMT counter: Counterscreen qHTS for Inhibitors of N-terminal methyltransferase 1 (NTMT1): NNMT MTaseGlo assay; shares compounds with NTMT1 inh; NNMT MTase-Glo luminescence, SAH detection; Potency, µM (titrated, usually from 57.1 µM), actives largely listed as inhibitors; 120 tested, 10% active; AID 1645878, 2021
Large screens that a line does not name were inactive (follow-up assays come after a bar, where shown). Hits are enriched below; roughly 3.7% of the tested compounds scored in any of these assays. Unless noted, calls come from the whole dose curve; as a rule, active = well fitted curve in the direction sought with a large enough effect; inconclusive = small, poorly fitted or top-dose-only effect, or another doubt; inactive = no such curve, though single readings can be large; an effect the other way counts as inactive or inconclusive.

O=C1OC(c2ccc(O)c(S(=O)(=O)O)c2)(c2ccc(O)c(S(=O)(=O)O)c2)c2c(Br)c(Br)c(Br)c(Br)c21	FH mod 28µM, NTMT1 inh 79µM (no result: B2AR arrestin ag, GALK inh, TSG101-PTAP inh)
CC(=O)c1ccc(NC(=O)c2sc3nc4c(cc3c2N)N2CCC4CC2)cc1	none
Cc1ccc([N+](=O)[O-])[c]2c1[O][Hg]2	FH mod inconclusive, NTMT1 inh 0.89µM (no result: B2AR arrestin ag, GALK inh, TSG101-PTAP inh)
CC[C@H]1C[C@@H]2CC[C@@H](O2)[C@@H](C)C(=O)O[C@H](CC)C[C@H]2CC[C@H](O2)[C@H](C)C(=O)O[C@@H](C)C[C@@H]2CC[C@@H](O2)[C@@H](C)C(=O)O[C@H](CC)C[C@H]2CC[C@H](O2)[C@H](C)C(=O)O1	none (no result: B2AR arrestin ag, GPR32 ag, GALK inh, TSG101-PTAP inh)
CCOc1ccc(CCNC(=O)c2cc3cccnc3n2Cc2cccc(C)c2)cc1OCC	none (no result: B2AR arrestin ag, GPR32 ag, FH mod, GALK inh, TSG101-PTAP inh)
CC1(C)C(=O)N(c2ccc(C#N)c(C(F)(F)F)c2)C(=S)N1c1ccc(C(N)=O)c(F)c1	none (no result: B2AR arrestin ag, GPR32 ag, GALK inh, TSG101-PTAP inh)
Nc1ccc(N)cc1	NTMT1 inh inconclusive (no result: B2AR arrestin ag, GALK inh, TSG101-PTAP inh)
Cc1cccc(-c2nc(CN3C(=O)CN=C(c4ccccc4)c4ccccc43)c(C)o2)c1	GPR32 ag 63
CCOc1ccc(CCNC(=O)c2cc3ccccc3n2CCN2CCOCC2)cc1OCC	none (no result: B2AR arrestin ag, GPR32 ag, FH mod, GALK inh, TSG101-PTAP inh)
Nc1ccccc1	NTMT1 inh 20µM (no result: B2AR arrestin ag, GALK inh, TSG101-PTAP inh)
CC1CCCC(=O)CCC/C=C/c2cc(O)cc(O)c2C(=O)O1 (stereo not drawn)	NTMT1 inh 7.9µM (no result: B2AR arrestin ag, GPR32 ag, GALK inh, TSG101-PTAP inh) | NNMT counter inconclusive
N#Cc1cc2c(nc1SCC(=O)Nc1cccc(F)c1)C1CCN2CC1	B2AR arrestin ag inconclusive, GPR32 ag 68
ClC1=C(Cl)[C@]2(Cl)[C@@H]3[C@@H]4C[C@@H]([C@H]5O[C@@H]45)[C@@H]3[C@@]1(Cl)C2(Cl)Cl	GPR32 ag 113 (no result: B2AR arrestin ag, GALK inh, TSG101-PTAP inh)
c1cc2c(cc1C1OC[C@@H]3C(c4ccc5c(c4)OCO5)OC[C@H]13)OCO2 (stereo partly drawn)	none (no result: B2AR arrestin ag, GPR32 ag, GALK inh, TSG101-PTAP inh)
